Assay results from PubChem BioAssay (NCI).
Compounds without any hit were thinned out: in the full panel of roughly 79,000, 15% have a hit. The source made the active and inactive calls. No stated cut-off is given here; in the data, active means growth inhibition above about 70%; inactive means the rest.

What was measured:
[1] = NCI Yeast Anticancer Drug Screen. Data for the rad50 strain (AID 155);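 further: 0% = growth of vehicle-only cultures of the same strain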; details: S. cerevisiae rad50 strain growth inhibition, stronger effect = higher value
Method in brief: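 Compounds were tested on a yeast strain with an engineered DNA damage repair alteration; the reported value is growth inhibition normalised to vehicle treatment.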

[2] = NCI Yeast Anticancer Drug Screen. Data for the mec2-1 strain (AID 157); details: S. cerevisiae mec2-1 strain, stronger effect = higher value
Method in brief: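 Strain: mec2-1 (DNA repair/cell cycle alteration). Compound exposure, then growth measured; inhibition expressed relative to vehicle.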

[3] = NCI Yeast Anticancer Drug Screen. Data for the sgs1 mgt1 strain (AID 161);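 further: 0% = growth of cultures given vehicle only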; details: S. cerevisiae sgs1 mgt1 strain, stronger effect = higher value
Method in brief: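 Test agents were incubated with a DNA-repair-mutant yeast strain. Growth was then read and compared against vehicle-treated controls.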

[4] = NCI Yeast Anticancer Drug Screen. Data for the cln2 rad14 strain (AID 165);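 further: 0% = growth equal to vehicle treated cultures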; details: S. cerevisiae cln2 rad14 strain, stronger effect = higher value
Method in brief: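 Compounds are applied to the cln2 rad14 yeast strain, and growth is then compared with that of vehicle-treated cultures to give inhibition.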

[5] = NCI Yeast Anticancer Drug Screen. Data for the bub3 strain (AID 167); details: S. cerevisiae bub3 mutant strain, stronger effect = higher value
Method in brief: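 Growth of a checkpoint-deficient yeast mutant is measured after compound exposure. Values represent inhibition relative to vehicle.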

[6] = NCI Yeast Anticancer Drug Screen. Data for the mlh1 rad18 strain (AID 175); details: S. cerevisiae mlh1 rad18 strain growth inhibition, stronger effect = higher value
Method in brief: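 Read-out is yeast growth inhibition, calculated against vehicle-only controls. The compound was applied to a strain engineered with DNA damage repair alterations.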

[7] = at 5.0 µM (retest, dose inferred, filed as 0.5)
[8] = at 50.0 µM (retest, dose inferred, filed as 5.0)

Measured: growth inhibition

O=c1[nH]c2ccccc2nc1CBr
inactive: [1]; [7] 5% | [1]; at 50.0 µM 30.9% | [2]; [7] 16% | [3]; [7] 8% | [4]; [7] 0% | [4]; at 50.0 µM 1.85% | [5]; [7] 14% | [6]; [7] 16%
active: [1]; [8] 95% | [2]; [8] 99% | [2]; at 50.0 µM 71.2% | [3]; [8] 98% | [3]; at 50.0 µM 91.2% | [4]; [8] 95% | [5]; [8] 98% | [5]; at 50.0 µM 90.2% | [6]; [8] 99% | [6]; at 50.0 µM 91.1%

COC1(CO)C(=O)N(C)CC(=O)N1C (stereo not drawn)
inactive: [1]; [7] 1% | [2]; [7] 10% | [3]; [7] 5% | [4]; [7] -7% | [4]; [8] 20% | [5]; [7] 0% | [6]; [7] 1%
active: [1]; [8] 99% | [1]; at 50.0 µM 99.3% | [2]; [8] 99% | [2]; at 50.0 µM 99.7% | [3]; [8] 99% | [3]; at 50.0 µM 99.3% | [4]; at 50.0 µM 99.7% | [5]; [8] 99% | [5]; at 50.0 µM 99.5% | [6]; [8] 99% | [6]; at 50.0 µM 99.3%

CCN(CC)CCOC(=O)CCN1CC2CCC(CC2)C1
inactive: [1]; [7] 14% | [1]; [8] 15% | [1]; at 50.0 µM -35.6% | [2]; [7] 13% | [2]; [8] 7% | [2]; at 50.0 µM -22.1% | [3]; [7] 17% | [3]; [8] 4% | [3]; at 50.0 µM -23.9% | [4]; [7] 23% | [4]; [8] 3% | [4]; at 50.0 µM 9.4% | [5]; [7] 0% | [5]; [8] -4% | [5]; at 50.0 µM -32.8% | [6]; [7] 18% | [6]; [8] 10% | [6]; at 50.0 µM -21.4%

Cc1cc(N/N=C/c2cccc3ccccc23)c2cc3c(cc2n1)OCO3
inactive: [1]; [7] 7% | [2]; [7] 2% | [3]; [7] 27% | [4]; [7] -6% | [4]; [8] 56% | [6]; [7] 20%
active: [1]; [8] 72% | [1]; at 50.0 µM 99.2% | [2]; [8] 79% | [2]; at 50.0 µM 99% | [3]; [8] 72% | [3]; at 50.0 µM 99.1% | [4]; at 50.0 µM 97.8% | [6]; [8] 91% | [6]; at 50.0 µM 98.5%

CCCCCC/C=C\CCCCCCCCCC1=C(CN2CCN(C)CC2)C(=O)C=C(OC)C1=O
active: [1]; [8] 97% | [1]; at 50.0 µM 89.2% | [2]; [8] 98% | [2]; at 50.0 µM 91.8% | [3]; [7] 99% | [3]; [8] 98% | [3]; at 50.0 µM 90.3% | [4]; [7] 97% | [4]; [8] 98% | [4]; at 50.0 µM 89.2% | [6]; [8] 97% | [6]; at 50.0 µM 88.8%
inactive: [1]; [7] 24% | [2]; [7] 24% | [6]; [7] 54%

CCCCCCCCCCCC(=O)OCC1OC(n2cc(F)c(=O)[nH]c2=O)C(N)C(O)C1O (stereo not drawn)
inactive: [1]; [7] 34% | [1]; [8] 34% | [2]; [7] 31% | [2]; [8] 31% | [3]; [7] 10% | [3]; [8] 10% | [4]; [7] 22% | [4]; [8] 22% | [5]; [7] -11% | [5]; [8] -11% | [6]; [7] 24% | [6]; [8] 24%
active: [1]; at 50.0 µM 90.2% | [2]; at 50.0 µM 91% | [3]; at 50.0 µM 89.1% | [4]; at 50.0 µM 91.2% | [5]; at 50.0 µM 90.3% | [6]; at 50.0 µM 88.5%

Cc1nc(Nc2c(C)cccc2C)c2c(C)c[nH]c2n1
inactive: [1]; [7] -2% | [1]; [8] 2% | [2]; [7] -5% | [2]; [8] 3% | [2]; at 50.0 µM 69.1% | [3]; [7] 0% | [3]; [8] 1% | [4]; [7] -1% | [4]; [8] -1% | [4]; at 50.0 µM 27.2% | [6]; [7] -2% | [6]; [8] -5%
active: [1]; at 50.0 µM 86.8% | [3]; at 50.0 µM 85.2% | [6]; at 50.0 µM 90.3%

CCOC(=O)c1csc(/C=C/c2cc(OC)c(OC)c(OC)c2)n1
inactive: [1]; [7] 0% | [1]; [8] 3% | [1]; at 50.0 µM -1.2% | [2]; [7] -1% | [2]; [8] 1% | [2]; at 50.0 µM 0.9% | [3]; [7] -2% | [3]; [8] 41% | [3]; at 50.0 µM 46.4% | [4]; [7] -4% | [4]; [8] -3% | [4]; at 50.0 µM -19.5% | [5]; [7] 1% | [5]; [8] 6% | [5]; at 50.0 µM 11.9% | [6]; [7] -2% | [6]; [8] 3% | [6]; at 50.0 µM -8.1%

C[n+]1c(-c2ccc(/C=N/NC(=O)C(=O)N/N=C/c3ccc(-c4cn5ccccc5[n+]4C)cc3)cc2)cn2ccccc21
inactive: [1]; [7] 59% | [2]; [7] 63% | [3]; [7] 69% | [4]; [7] 28% | [5]; [7] 64%
active: [1]; [8] 95% | [1]; at 50.0 µM 89.8% | [2]; [8] 97% | [2]; at 50.0 µM 92.1% | [3]; [8] 98% | [3]; at 50.0 µM 88.6% | [4]; [8] 91% | [4]; at 50.0 µM 84.7% | [5]; [8] 98% | [5]; at 50.0 µM 91% | [6]; [7] 70% | [6]; [8] 98% | [6]; at 50.0 µM 89.5%

CCOc1c(Br)cc(Br)cc1/C=N/NS(=O)(=O)c1ccc(C)cc1
inactive: [1]; [7] 41% | [2]; [7] 26% | [3]; [7] 38% | [4]; [7] 30% | [6]; [7] 48%
active: [1]; [8] 90% | [1]; at 50.0 µM 75.7% | [2]; [8] 88% | [2]; at 50.0 µM 74.5% | [3]; [8] 90% | [3]; at 50.0 µM 82.2% | [4]; [8] 87% | [4]; at 50.0 µM 82.6% | [6]; [8] 91% | [6]; at 50.0 µM 75%
